From PubChem BioAssay AID1159580 (chemical genetic matrix, 2015)
Several values for one entry are separate records, joined by “and”; a condition that tells them apart may be missing. Equal values may be shown once. Hit rate of the full screen: of about 5,500 compounds, about 2,000 (36%) were called active. Inconclusive results (about 18%) are left out. No stated cut-off is given here; in the data, active means normalized growth mostly below about 0.91 (no sharp cut-off); inconclusive means no clear call, values can overlap the other calls; inactive means mostly above about 0.92. Some of the results follow.

Test: chemical genetic growth profiling, strain panel (AID 1159580);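 further: tested at 20 µM; growth read once vehicle control cultures reached saturation at 30 °C; 1 = growth at the plate median or of vehicle wells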
Conditions: S. cerevisiae deletion strains, growth OD

Measured: normalized growth

CC1COc2c(N3CCN(C)CC3)c(F)cc3c(=O)c(C(=O)O)cn1c23 (stereo not drawn)
inactive: locus YAL013W, strain DEP1, stronger effect = lower value 0.993 | locus YAL021C, strain ccr4, stronger effect = lower value 0.99 | locus YAL026C, strain drs2, stronger effect = lower value 0.987 | locus YAL030W, strain snc1, stronger effect = lower value 0.988 | locus YAL040C, strain CLN3, stronger effect = lower value 1.03 | locus YBL061C, strain skt5, stronger effect = lower value 0.983 | locus YBR009C, strain hhf1, stronger effect = lower value 1 | locus YBR021W, strain FUR4, stronger effect = lower value 1.01 | locus YBR023C, strain chs3, stronger effect = lower value 0.98 | locus YBR171W, strain sec66, stronger effect = lower value 0.964 | locus YBR229C, strain ROT2, stronger effect = lower value 1.01 | locus YBR231C, strain swc5, stronger effect = lower value 0.991 | locus YBR279W, strain paf1, stronger effect = lower value 0.992 | locus YCL011C, strain gbp2, stronger effect = lower value 0.98 | locus YCL016C, strain dcc1, stronger effect = lower value 0.985 | locus YCL029C, strain bik1, stronger effect = lower value 1.01 | locus YCL061C, strain MRC1 (second series), stronger effect = lower value 1 | locus YCL061C, strain MRC1, stronger effect = lower value 0.982 | locus YCL069W, strain vba3, stronger effect = lower value 0.99 | locus YCR088W, strain abp1, stronger effect = lower value 0.986 | locus YDL005C, strain med2, stronger effect = lower value 0.974 | locus YDL035C, strain GPR1, stronger effect = lower value 1.03 | locus YDL040C, strain nat1, stronger effect = lower value 0.988 | locus YDL074C, strain BRE1, stronger effect = lower value 1.02 | locus YDL101C, strain DUN1, stronger effect = lower value 1.01 | locus YDL134C, strain PPH21, stronger effect = lower value 1.01 | locus YDL185W, strain tfp1, stronger effect = lower value 1.05 | locus YDL192W, strain arf1, stronger effect = lower value 1.01 | locus YDR001C, strain nth1, stronger effect = lower value 0.982 | locus YDR069C, strain doa4, stronger effect = lower value 1.01 | locus YDR101C, strain arx1, stronger effect = lower value 1 | locus YDR137W, strain rgp1, stronger effect = lower value 0.954 | locus YDR159W, strain sac3, stronger effect = lower value 1.01 | locus YDR162C, strain NBP2, stronger effect = lower value 1.01 | locus YDR195W, strain ref2 0.996 | locus YDR297W, strain sur2, stronger effect = lower value 0.985 | locus YDR318W, strain mcm21, stronger effect = lower value 1.01 | locus YDR334W, strain swr1, stronger effect = lower value 0.975 | locus YDR335W, strain msn5, stronger effect = lower value 0.997 | locus YDR363W, strain ESC2, stronger effect = lower value 1.01 | locus YDR388W, stronger effect = lower value 1.01 | locus YDR392W, strain spt3, stronger effect = lower value 0.903 | locus YDR502C, strain sam2, stronger effect = lower value 1.01 | locus YEL003W, strain gim4, stronger effect = lower value 1 | locus YEL037C, strain rad23, stronger effect = lower value 0.979 | locus YEL061C, strain CIN8 (second series), stronger effect = lower value 0.985 | locus YEL061C, strain CIN8, stronger effect = lower value 1.01 | locus YER002W, strain NOP16, stronger effect = lower value 0.981 | locus YER015W, strain faa2, stronger effect = lower value 0.99 | locus YER016W, strain bim1, stronger effect = lower value 1.01 | locus YER110C, stronger effect = lower value 1.02 | locus YER111C, strain swi4, stronger effect = lower value 0.983 | locus YER155C, strain BEM2 (second series), stronger effect = lower value 0.978 | locus YER155C, strain BEM2, stronger effect = lower value 1.01 | locus YER167W, strain BCK2, stronger effect = lower value 1.01 | locus YFR010W, strain ubp6, stronger effect = lower value 0.978 | locus YGL078C, strain dbp3, stronger effect = lower value 1.01 | locus YGL086W, strain mad1, stronger effect = lower value 1 | locus YGL167C, strain pmr1, stronger effect = lower value 0.985 | locus YGL173C, strain kem1, stronger effect = lower value 0.975 | locus YGL227W, strain vid30, stronger effect = lower value 0.991 | locus YGL240W, strain doc1, stronger effect = lower value 0.996 | locus YGL248W, strain PDE1, stronger effect = lower value 1 | locus YGL253W, strain hxk2, stronger effect = lower value 0.995 | locus YGR135W, strain pre9, stronger effect = lower value 1.01 | locus YGR229C, strain SMI1, stronger effect = lower value 1.03 | locus YGR252W, strain gcn5, stronger effect = lower value 1.01 | locus YHR013C, strain ard1, stronger effect = lower value 0.961 | locus YHR027C, strain rpn1, stronger effect = lower value 0.986 | locus YHR030C, strain SLT2, stronger effect = lower value 1.01 and 0.988 | locus YHR079C, strain IRE1 (second series), stronger effect = lower value 1.01 | locus YHR079C, strain IRE1, stronger effect = lower value 0.988 | locus YHR094C, strain hxt1, stronger effect = lower value 1.02 | locus YHR129C, strain ARP1, stronger effect = lower value 1 | locus YHR142W, strain chs7, stronger effect = lower value 0.956 | locus YHR200W, strain rpn10, stronger effect = lower value 1.01 | locus YIL066C, strain RNR3, stronger effect = lower value 1.01 | locus YIL073C, strain SPO22, stronger effect = lower value 1.1 | locus YIL125W, strain kgd1, stronger effect = lower value 1.01 | locus YIR030C, strain dcg1, stronger effect = lower value 1.01 | locus YJL092W, strain hpr5, stronger effect = lower value 0.983 | locus YJL095W, strain BCK1 (second series), stronger effect = lower value 0.993 | locus YJL095W, strain BCK1, stronger effect = lower value 1 and 0.976 | locus YJL115W, strain asf1, stronger effect = lower value 0.971 | locus YJL129C, strain trk1, stronger effect = lower value 0.987 | locus YJL134W, strain LCB3, stronger effect = lower value 1.01 | locus YJL154C, strain vps35, stronger effect = lower value 0.982 | locus YJL164C, strain tpk1, stronger effect = lower value 0.987 | locus YJL166W, strain qcr8, stronger effect = lower value 0.969 | locus YJL168C, strain set2, stronger effect = lower value 1.01 | locus YJL187C, strain SWE1 (second series), stronger effect = lower value 1 | locus YJL187C, strain SWE1, stronger effect = lower value 0.987 | locus YJR043C, strain POL32, stronger effect = lower value 1.02
